Test results reported in PubChem BioAssay AID1779 (Sanford-Burnham Center for Chemical Genomics, 2009).
About 160 (0.055%) of roughly 290,000 compounds were called active. Only a selection was taken, and actives are over-represented in it overall. A number with no mark means an inactive call. Cut-off read from the data, not from the text of the source: active = inhibition above about 50%; inactive = the rest.

Target: Tyrosine-protein phosphatase non-receptor type 22 (Homo sapiens) (UniProt Q9Y2R2)
Test: inhibitors of LYP phosphatase, biochemical, fluorescence intensity, uHTS (AID 1779);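 note: plate controls were vehicle with enzyme for no effect and no enzyme for full effect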
Details: recombinant LYP phosphatase, at 11.5 µM, stronger effect = higher value

Sequence of Tyrosine-protein phosphatase non-receptor type 22 (Homo sapiens) (Q9Y2R2 whole entry, looked up): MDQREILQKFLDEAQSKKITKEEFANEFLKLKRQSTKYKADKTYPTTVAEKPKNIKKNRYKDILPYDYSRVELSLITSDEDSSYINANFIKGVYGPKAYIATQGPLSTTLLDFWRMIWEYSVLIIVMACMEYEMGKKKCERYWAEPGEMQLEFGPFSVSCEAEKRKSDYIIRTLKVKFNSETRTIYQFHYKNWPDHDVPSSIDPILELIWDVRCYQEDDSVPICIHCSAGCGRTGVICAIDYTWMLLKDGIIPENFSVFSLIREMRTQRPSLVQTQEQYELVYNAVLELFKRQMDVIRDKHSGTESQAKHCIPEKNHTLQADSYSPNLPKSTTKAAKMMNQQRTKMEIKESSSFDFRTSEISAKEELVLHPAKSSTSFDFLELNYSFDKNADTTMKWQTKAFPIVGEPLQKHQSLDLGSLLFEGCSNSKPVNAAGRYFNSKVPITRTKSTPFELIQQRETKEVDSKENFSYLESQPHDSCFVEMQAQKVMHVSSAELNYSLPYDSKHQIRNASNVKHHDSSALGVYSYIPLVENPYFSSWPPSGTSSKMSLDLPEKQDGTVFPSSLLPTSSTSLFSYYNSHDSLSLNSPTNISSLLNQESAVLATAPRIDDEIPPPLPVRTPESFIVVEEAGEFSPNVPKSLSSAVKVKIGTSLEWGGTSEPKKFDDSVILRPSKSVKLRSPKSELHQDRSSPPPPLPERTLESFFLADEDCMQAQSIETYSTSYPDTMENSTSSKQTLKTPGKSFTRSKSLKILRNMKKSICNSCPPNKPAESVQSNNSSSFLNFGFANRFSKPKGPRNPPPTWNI

| SMILES | inhibition |
| --- | --- |
| COc1cc(=O)n(C)c2ccccc12 | -3.8% |
| COc1ccc(NC(=O)CC#N)cc1OC | 0.1% |
| COc1ccc(Cc2nnc(NC(=O)c3ccccc3F)s2)cc1OC | 66.6% (active) |
| Cc1nc2c(c(=O)n1Cc1ccccc1Cl)c1nc3ccccc3nc1n2Cc1ccco1 | -4.4% |
| Cc1ccc(NC(=O)C2CCCN2C(=O)NC2CCCCC2)cc1C (stereo unspecified) | -7% |
| COc1ccc(Cc2nnc(NC(=O)c3ccccc3F)s2)cc1 | -0.8% |
| CCN(CCO)Cc1csc2ccc(Br)cc12 | -8.6% |
| O=C(Cc1ccc(Cl)cc1Cl)NC1CCCCCC1 | -4.7% |
| CC(C)CCNC(=O)c1ccc2c(SCC(=O)O)c3c(nc2c1)CCC3 | -1.8% |
| CC(C)(C)c1ccc(C2(C)NC(=O)N(CC(=O)NCc3cccs3)C2=O)cc1 (stereo unspecified) | -8.4% |
| COc1ccc(NC(=O)C2CCCN(S(=O)(=O)c3c(C)n[nH]c3C)C2)c(OC)c1 (stereo unspecified) | -2% |
| Cc1ccc(C)c(CN2C(=O)COc3ccc(C(=O)c4ccccc4C(=O)O)cc32)c1 | 57.9% (active) |
| Clc1ccc2nc(-c3ccc(Br)s3)cn2c1 | -4.3% |
| CCOc1cc(/C=N\NC(=O)c2ccc(NC(=O)C(C)(C)C)cc2)ccc1OC(=O)c1ccc(C)cc1 | -4% |
| O=C1CCC(c2ccccc2)N1C(=O)c1cccnc1 (stereo unspecified) | 87.4% (active) |
| CCOC(=O)C1=C(CP(=O)(c2ccccc2)c2ccccc2)NC(=O)NC1c1ccc(OC)cc1 (stereo unspecified) | 4% |
| COC(=O)c1ccc(CSc2nc(-c3ccccc3)cs2)o1 | -2.6% |
| CCOC(=O)c1cc(-c2cc(OC)c(OC)c(OC)c2)nc2c1c(=O)[nH]c(=O)n2Cc1ccccc1 | -8.7% |
| CC/C(=N\O)c1c(O)c2c(n(-c3ccccc3)c1=O)CCCC2 | 3.9% |
| O=S(=O)(CCCc1ccccc1)c1ncn[nH]1 | -3% |
| Cc1cccc(C)c1NC(=O)Cn1c(=O)n(CCCC(=O)NC2CCN(Cc3ccccc3)CC2)c(=O)c2ccccc21 | -5.3% |

| SMILES | inhibition |
| --- | --- |
| Cc1cc(NC(=O)Nc2ccc(Cl)cc2)no1 | -8.1% |
| Cc1ccc2nsnc2c1NC(=O)CCl | -1.6% |
| Cc1ccc(-n2c(=O)c3sccc3n(CC(=O)NCC3CCCO3)c2=O)cc1F (stereo unspecified) | 68.5% (active) |
| COc1ccc(COc2ccc(S(=O)(=O)N3CCCC3)cc2C(N)=O)cc1F | -6% |
| CC(C)C(OC(=O)c1cc2occc2n1C)C(=O)NCc1ccc2c(c1)OCO2 (stereo unspecified) | 3.8% |
| COCC(=O)N(Cc1cc2ccc(C)cc2[nH]c1=O)c1cccc(C)c1 | -1% |
| Cc1cc(C(=O)NCCCN2CCCC2=O)cs1 | 75.4% (active) |
| Cc1ccc([C@@H]2[C@@H]3C(=O)N(C)C(=O)[C@@H]3[C@]3(C)C(=O)N(CCO)CC(=O)N23)o1 | -10.2% |
| COc1ccc(C(=O)c2no[n+]([O-])c2C(=O)c2ccc(OC)cc2)cc1 | 7.8% |
| CCNC(=S)N/N=C(\C)c1ccc2ccccc2c1OC(F)F | 4% |
| Cc1ccc2[nH]c(=O)cc(C(=O)OCC(=O)c3ccc(F)cc3)c2c1 | 1.2% |
| CCSc1nnc(NC(=O)C2CCCCC2C(=O)O)s1 (stereo unspecified) | 66.2% (active) |
| CC(C)(C)S(=O)(=O)c1cnc(N2CCCCC2)nc1N | -1.3% |
| CCOC(=O)c1c(-c2ccc(C)cc2)csc1NC(=O)c1cccc(N2C(=O)CCC2=O)c1 | 1% |
| Cc1ccc(N2CCN(CCCCN3C(=O)C4CCCN4C3=O)CC2)cc1 (stereo unspecified) | 62.7% (active) |
| Cc1cc(N2CCOCC2)nc(SCc2ccc(Cl)cc2Cl)n1 | -4.6% |
| CN(C)/C=N/NC(=O)c1ccccc1 | -9.5% |
| COc1cc(N(C)C)c([N+](=O)[O-])cc1C(=O)NC(C)CNc1ccc([N+](=O)[O-])cc1Cl (stereo unspecified) | -7.4% |
| Cc1cccc(C)c1N1CCN(c2n[nH]c(N)n2)CC1 | -8.3% |
| O=C(Nc1ccccc1)C1=C[C@@H](C2CCCCC2)C[C@@H](OCCCCO)O1 | 2.1% |
| CC(=O)N1c2c(cc(Br)cc2S(=O)(=O)N2CCOCC2)CC1C (stereo unspecified) | 51.5% (active) |

| SMILES | inhibition |
| --- | --- |
| CC1=NN(c2ccccc2)C(=O)/C1=C\C=C1\N(C)c2ccccc2C1(C)C | 6.4% |
| CCCC[N+](C)(C)CCC(=O)NC(C)(C)CS(=O)(=O)[O-] | -4.3% |
| O=C(NNC(=O)c1cccc(Br)c1)C(=O)N1CCCCC1 | 60% (active) |
| CN(C(=O)COc1cc(C(F)(F)F)nn1C)c1ccccc1 | -13.5% |
| CCCc1nc2ccc([N+](=O)[O-])cc2[nH]1 | -5.4% |
| COc1cc(/C=C2\SC(=O)N(Cc3ccc(Cl)cc3)C2=O)cc([N+](=O)[O-])c1O | 33% |
| Cc1c(Cl)cccc1NC(=S)N=Nc1c(O)n(CN2CCOCC2)c2ccccc12 | -0.8% |
| Cc1cc(=O)oc2cc(OCCSCCN3CCOCC3)ccc12 | -5.9% |
| OCCOCCn1c(-c2ccccc2)nc(=S)c2c1CCCC2 | -2.3% |
| COc1ccc(OC(C)C(=O)N2CCC(C)CC2)cc1 (stereo unspecified) | -5.6% |
| CC1Cc2ccccc2N1CC(=O)Nc1ccc(S(N)(=O)=O)cc1 (stereo unspecified) | -7.9% |
| COC(=O)C1CCN(CCCOc2ccc(CN3CCN(c4ccc([N+](=O)[O-])cc4)CC3)cc2)CC1 | -8% |
| Clc1ccc(-c2ccn[nH]2)cc1 | -8.1% |
| CCC1=C(OC(=O)N(CC)CC)N2C(=O)OC(=NCC3CC3)[C@]2(C)[C@H]2C1=CC[C@H]1C(=O)NC(=O)[C@H]12 | -0.8% |
| Cc1ccc(S(=O)(=O)c2nc(-c3ccccc3)oc2NCCCN2CCOCC2)cc1 | 3.6% |
| O=C(NCc1ccncc1)c1cncc(Br)c1 | -9.5% |
| O=C(OC1CCCCC1)c1ccc2c(c1)C1C=CCC1C(C(=O)O)N2 (stereo unspecified) | 64% (active) |
| CS(=O)(=O)c1ccc(Cl)c(S(=O)(=O)NCc2ccccc2)c1 | -8.1% |
| CCOC(=O)C1=NN(C(=O)c2cccc(Br)c2)C(O)(C(C)(C)C)C1 (stereo unspecified) | -3.2% |
